Measurements: PubChem BioAssay (NCI)
The panel holds about 83,000 compounds, 20% with a hit somewhere; the sample as a whole holds those more often.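 Assay: single dose, 48 h. Readout: percent growth (0 = no net growth; negative = cell death). Active: <10.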 A number with no mark means an inactive call. The source made the active and inactive calls.

Each compound was assayed on HL-60(TB) leukemia (assay: NCI-60 one-dose screen, 48 h (100 = growth as untreated, 0 = no growth, -100 = all killed)). Settings: 10 µM unless noted.

First: NNc1ccc(S(N)(=O)=O)cc1
Second: Oc1ccccc1O
The growth of the first is higher: 75.9% for the first, 55.8% for the second.

Going from `O=c1n(C2OC(CO)C(O)C2O)ccc2nccn12` (stereo not given) to `O=c1ccn(C2CC=C(CO)O2)c(=O)[nH]1` (stereo not given), the growth falls from 101% to 91.9%.

Going from `COc1cc(NC(=O)CCSc2nc3ccc(Cl)cc3c(=O)n2Cc2ccccc2)cc(OC)c1OC` to `O=C(COc1ccc(-c2nc3cc(Cl)c(Cl)cc3[nH]2)cc1)N=Nc1c(O)[nH]c2ccccc12`, the growth falls from 99.6% to 68.5%.

First: Nc1nccc(=S)[nH]1
Second: S=c1[nH]nc(Cn2c3ccccc3c3ccncc32)o1
The growth of the first is lower: 79.9% for the first, 87.6% for the second.

Compared with `COc1cc(-c2nc3ccccc3o2)cc(CN2CCCCC2)c1O`, `COc1ccc2ccccc2c1/C=N/N1CCCCC1` is higher in growth: 11.9% for the first, 94.3% for the second.

Compared with `COc1cc(/C=N\NC(=O)CN2CCN(c3cc4c(cc3F)c(=O)c(C(=O)N/N=C/c3ccc(O)c(OC)c3)cn4C3CC3)CC2)ccc1O`, `O=C(C(=O)N1CCCC1)c1cn(CCCn2cc(C(=O)C(=O)N3CCCC3)c3cc(Br)ccc32)c2ccc(Br)cc12` is higher in growth: 75.4% for the first, 86.5% for the second.

Compared with `COc1ccc2c(c1)oc1c(C)c3c(c(C)c12)C(=O)N(N)C3=O`, `COc1ccc2c(c1)c(-c1noc(-c3cn(C)c4ncc(F)cc34)n1)cn2C` is higher in growth: 38.3% for the first, 84.6% for the second.

Compared with `CCOC(=O)c1ccc(NC(C)=O)o1`, `CCOc1ccc(C(CN2CCOCC2)C(C)=O)cc1OC` (stereo not given) is higher in growth: 80.6% for the first, 84.7% for the second.

Compared with `CCCn1c(=S)sc2c1nc(C)n1c(Nc3ccccc3)nnc21`, `CCCc1nn(C)c2c(=O)[nH]c(-c3cc(S(=O)(=O)N4CCN(C)CC4)ccc3OCC)nc12` is higher in growth: 45.3% for the first, 114% for the second.

Going from `O=C(/C=C/c1ccc(C(F)(F)F)cc1)Nc1ccc(C=C2c3ccccc3C(=O)c3ccccc32)cc1` to `NC(=O)c1ccc(-c2c3ccccc3cc3c2ccc2ccccc23)cc1`, the growth rises from 11.2% to 15.6%.

Going from `c1ccc(/C(=N\N=C(/c2ccccc2)c2cccs2)c2cccs2)cc1` to `Oc1ccccc1/C=N/N=C\c1ccccc1Cl`, the growth falls from 91.1% to 30.9%.

Going from `CN(C)Cc1cc(C(C)(C)CC(C)(C)C)ccc1O` to `CC(=O)C1C(=O)C(=O)N(c2ccc(Cl)c(Cl)c2)C1=O` (stereo not given), the growth rises from 94.4% to 98.6%.

Going from `CC(=O)Nc1nc(C)c(C(=O)N/N=C/N2CCOCC2)s1` to `CCOC(=O)/C=C/C(=O)[C@H](CC(C)C)NC(=O)[C@H](Cc1ccccc1)NC(=O)OCc1ccccc1`, the growth falls from 188% to 25.9%.

First: CCC1(C)OC(=O)NC1=O (stereo not given)
Second: Nc1nc2ncc(CNc3ccc(C(=O)NC(CCC(=O)NC(CCC(=O)NC(CCC(=O)NC(CCC(=O)NC(CCC(=O)O)C(=O)O)C(=O)O)C(=O)O)C(=O)O)C(=O)O)cc3)nc2c(=O)[nH]1 (stereo not given)
The growth of the first is higher: 112% for the first, 93.5% for the second.

`Cc1cccc(Oc2ccc(Nc3ncnc4ccc(NC(=O)CN5CCN(C)CC5)cc34)cc2Cl)c1` was tested, and the growth was -40.2% (active).
In the case of `O=C(/C=C/c1cccc(Cl)c1Cl)Nc1ncc(Cc2ccccc2Cl)s1`, the growth is reported as -3.06% (active).
In the case of `COc1ccc(C(=O)C[C@]2(O)C(=O)Nc3c(Cl)ccc(Cl)c32)cc1`, the growth is reported as -6.62% (active).
For `CCOC(=O)N[C@H]1CCc2cc(OC)c(OC)c(OC)c2-c2ccc(SC)c(=O)cc21`, the growth was -28.9% (active).
`O=C1c2cc3c(cc2-c2c1c1ccc(F)cc1c(=O)n2CCCNCCO)OCO3` was tested, and the growth was -58.1% (active).
`O=C(COc1cccc(/C=C2\CSc3ccccc3C2=O)c1)c1ccc(Cl)cc1` was tested, and the growth was -48% (active).
In the case of `Cc1ccc(-c2nc([P+](c3ccccc3)(c3ccccc3)c3ccccc3)c(S(=O)(=O)c3ccc(C)cc3)o2)cc1`, the growth is reported as -14.4% (active).
`CCN1CCN(c2cc(C)nc(N(CCCNc3ccnc4cc(Cl)ccc34)Cc3ccc4c(c3)OCO4)n2)CC1` was tested, and the growth was -67.3% (active).
With `O=S1(=O)C=C(c2ccccc2)C(c2ccccc2)=C1` the growth was -16.3% (active).
In the case of `COC(=O)c1c(C)[nH]c(/C=C2\N=C(c3ccc[nH]3)C=C2OC)c1C`, the growth is reported as 4.25% (active).
`NC(CSC(c1ccccc1)(c1ccccc1)c1ccc(F)cc1)C(=O)O` (stereo not given) was tested, and the growth was -39.2% (active).
In the case of `COc1cccc(C(=O)NNc2nc(Cl)nc(N3CCN(C(c4ccccc4)c4ccccc4)CC3)n2)c1`, the growth is reported as 0.787% (active).
